Results as given in the supplement of paper PMC10849652.
About 7,900 targets were measured; listed, in parts, are those with a hit and a random draw of the rest. About 0.6% of all pairs of compound and target were hits.

Tests used:
Experiment in all cases: log2 fold change, soluble protein after heating vs DMSO (PISA); higher = thermal stabilisation; K562 cells, 10 uM, 30 min; active = over 0.2 and 3.5 SD of the protein, either way, in both replicates (recomputed)
erlotinib = compound: C#Cc1cccc(Nc2ncnc3cc(OCCOC)c(OCCOC)cc23)c1 [erlotinib]
Outline: (§1)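 K562 cells at 2×10^6 cells/mL were exposed to 10 μM compound for 30 min, then aliquots were heated for 3 min across 48°C-58°C, pooled, and extracted in PBS containing 0.5% NP-40 at 4°C. The supernatant after 21,000xg for 90 min was taken as soluble protein and measured by TMTpro 16plex LC-MS/MS with channel sums equalised. Thermal stability is reported relative to control samples, with values from duplicates. Fold changes are given on a log2 scale.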

[1] = compound: C/C(=N\NC(=O)C1=CC(=CC=C1)S(=O)(=O)N2CCOCC2)/C3=C(C=CC(=C3)Cl)O
Outline: as §1

[2] = compound: C1=CC(=C(C=C1Cl)C2=NC3=NC=CN=C3C(=N2)NC4=CC=NC=C4)F
Outline: as §1

[3] = compound: C1=CC(=CC=C1C2=NC3=C(N2)C=C(C=C3)C(=O)N)OC4=CC=C(C=C4)Cl
Outline: as §1

[4] = compound: C1=CC2=C(C=CC(=C2)/C=C\3/C(=O)NC(=NCC4=CC=CS4)S3)N=C1
Outline: as §1

[5] = compound: C1=CC2=NC=CN=C2C=C1/C=C/3\C(=O)NC(=O)S3
Outline: as §1

[6] = compound: C1=CC=C(C=C1)C2=NC(=C(N2)C3=CC=NC=C3)C4=CC(=C(C=C4)Cl)O
Outline: as §1

[7] = compound: C1=CC=C2C(=C1)C3=NNC4=CC=CC(=C43)C2=O
Outline: as §1

[8] = compound: C1CCN(C1)C(=O)NC2=CC=CC(=C2)NC3=NC=C(C(=N3)NCCC4=CN=CN4)Br
Outline: as §1

[9] = compound: C1CN(CCC1(CC2=CC=C(C=C2)Cl)N)C3=NC=NC4=C3C=CN4
Outline: as §1

Measured: log2 fold change

GIGYF2 (UniProt Q6Y7W6)
inactive: erlotinib 0.062 | [1] 0.081 | [2] -0.022 | [3] -0.03 | [4] 0.05 | [5] 0.014 | [6] 0.009 | [7] 0.025 | [8] -0.039 | [9] -0.025

GNAI3 (UniProt P08754)
inactive: erlotinib -0.078 | [1] -0.038 | [2] -0.01 | [3] 0.205 | [4] 0.021 | [5] 0 | [6] 0.036 | [7] -0.026 | [8] -0.047 | [9] 0.026

HPCAL1 (UniProt P37235)
inactive: erlotinib 0.011 | [1] 0.048 | [2] 0.029 | [3] 0 | [4] 0 | [5] 0.057 | [6] -0.063 | [7] 0.002 | [8] 0.013 | [9] -0.034

HNRNPH2 (UniProt P55795)
inactive: erlotinib 0.019 | [1] 0.17 | [2] 0.037 | [3] -0.028 | [4] 0.112 | [5] -0.031 | [6] -0.047 | [7] -0.016 | [8] -0.068 | [9] 0.024

IFI30 (UniProt P13284)
inactive: erlotinib 0.061 | [1] 0.018 | [2] -0.084 | [3] 0.012 | [4] -0.089 | [5] 0.026 | [6] 0.067 | [7] 0.009 | [8] -0.004 | [9] 0.026

GABPA (UniProt Q06546)
inactive: erlotinib 0.07 | [1] 0.121 | [2] 0.014 | [3] -0.042 | [4] 0.083 | [5] -0.055 | [6] 0.049 | [7] 0.025 | [8] -0.028 | [9] 0.011

FYB1 isoform 3 (UniProt O15117)
inactive: erlotinib 0.019 | [1] 0.032 | [2] -0.02 | [3] -0.01 | [4] 0.057 | [5] 0.006 | [6] 0.014 | [7] -0.08 | [8] -0.041 | [9] 0

HMG20A (UniProt Q9NP66)
active: [6] 0.429
inactive: erlotinib -0.005 | [1] 0.125 | [2] -0.09 | [3] 0.017 | [4] -0.281 | [5] -0.009 | [7] 0.001 | [8] -0.013 | [9] 0.006

GLUL (UniProt P15104)
UniProt P15104, sequence (P15104 whole entry, looked up): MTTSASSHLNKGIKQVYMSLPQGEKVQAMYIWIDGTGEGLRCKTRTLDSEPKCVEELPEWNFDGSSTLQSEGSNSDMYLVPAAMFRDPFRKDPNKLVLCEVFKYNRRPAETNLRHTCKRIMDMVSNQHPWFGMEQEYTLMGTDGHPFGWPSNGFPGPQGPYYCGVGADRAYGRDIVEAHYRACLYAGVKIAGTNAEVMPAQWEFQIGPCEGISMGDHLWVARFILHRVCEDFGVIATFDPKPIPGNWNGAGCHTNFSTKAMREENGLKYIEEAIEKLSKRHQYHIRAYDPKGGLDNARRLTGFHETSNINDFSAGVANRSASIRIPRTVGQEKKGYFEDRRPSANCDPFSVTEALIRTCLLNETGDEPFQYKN
inactive: erlotinib -0.058 | [1] 0.016 | [2] 0.027 | [3] 0.022 | [4] -0.006 | [5] -0.003 | [6] -0.007 | [7] -0.045 | [8] -0.037 | [9] 0.017

HIST2H3A (UniProt Q71DI3)
inactive: erlotinib 0.113 | [1] -0.114 | [2] -0.305 | [3] -0.028 | [4] 0.011 | [5] 0.221 | [6] 0.047 | [7] -0.004 | [8] 0.287 | [9] -0.378

HMGB3 (UniProt O15347)
UniProt O15347, sequence (O15347 whole entry, looked up): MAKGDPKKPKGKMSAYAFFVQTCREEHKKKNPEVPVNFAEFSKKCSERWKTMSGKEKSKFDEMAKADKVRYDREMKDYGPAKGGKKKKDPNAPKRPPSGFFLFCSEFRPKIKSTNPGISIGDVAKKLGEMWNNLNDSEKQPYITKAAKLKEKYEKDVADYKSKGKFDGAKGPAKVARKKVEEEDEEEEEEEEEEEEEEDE
active: [4] -0.267
inactive: erlotinib -0.037 | [1] -0.002 | [2] 0.047 | [3] 0.011 | [5] -0.042 | [6] 0.095 | [7] -0.006 | [8] -0.025 | [9] 0.023

GCC2 (UniProt Q8IWJ2)
UniProt Q8IWJ2, sequence (Q8IWJ2 whole entry, looked up): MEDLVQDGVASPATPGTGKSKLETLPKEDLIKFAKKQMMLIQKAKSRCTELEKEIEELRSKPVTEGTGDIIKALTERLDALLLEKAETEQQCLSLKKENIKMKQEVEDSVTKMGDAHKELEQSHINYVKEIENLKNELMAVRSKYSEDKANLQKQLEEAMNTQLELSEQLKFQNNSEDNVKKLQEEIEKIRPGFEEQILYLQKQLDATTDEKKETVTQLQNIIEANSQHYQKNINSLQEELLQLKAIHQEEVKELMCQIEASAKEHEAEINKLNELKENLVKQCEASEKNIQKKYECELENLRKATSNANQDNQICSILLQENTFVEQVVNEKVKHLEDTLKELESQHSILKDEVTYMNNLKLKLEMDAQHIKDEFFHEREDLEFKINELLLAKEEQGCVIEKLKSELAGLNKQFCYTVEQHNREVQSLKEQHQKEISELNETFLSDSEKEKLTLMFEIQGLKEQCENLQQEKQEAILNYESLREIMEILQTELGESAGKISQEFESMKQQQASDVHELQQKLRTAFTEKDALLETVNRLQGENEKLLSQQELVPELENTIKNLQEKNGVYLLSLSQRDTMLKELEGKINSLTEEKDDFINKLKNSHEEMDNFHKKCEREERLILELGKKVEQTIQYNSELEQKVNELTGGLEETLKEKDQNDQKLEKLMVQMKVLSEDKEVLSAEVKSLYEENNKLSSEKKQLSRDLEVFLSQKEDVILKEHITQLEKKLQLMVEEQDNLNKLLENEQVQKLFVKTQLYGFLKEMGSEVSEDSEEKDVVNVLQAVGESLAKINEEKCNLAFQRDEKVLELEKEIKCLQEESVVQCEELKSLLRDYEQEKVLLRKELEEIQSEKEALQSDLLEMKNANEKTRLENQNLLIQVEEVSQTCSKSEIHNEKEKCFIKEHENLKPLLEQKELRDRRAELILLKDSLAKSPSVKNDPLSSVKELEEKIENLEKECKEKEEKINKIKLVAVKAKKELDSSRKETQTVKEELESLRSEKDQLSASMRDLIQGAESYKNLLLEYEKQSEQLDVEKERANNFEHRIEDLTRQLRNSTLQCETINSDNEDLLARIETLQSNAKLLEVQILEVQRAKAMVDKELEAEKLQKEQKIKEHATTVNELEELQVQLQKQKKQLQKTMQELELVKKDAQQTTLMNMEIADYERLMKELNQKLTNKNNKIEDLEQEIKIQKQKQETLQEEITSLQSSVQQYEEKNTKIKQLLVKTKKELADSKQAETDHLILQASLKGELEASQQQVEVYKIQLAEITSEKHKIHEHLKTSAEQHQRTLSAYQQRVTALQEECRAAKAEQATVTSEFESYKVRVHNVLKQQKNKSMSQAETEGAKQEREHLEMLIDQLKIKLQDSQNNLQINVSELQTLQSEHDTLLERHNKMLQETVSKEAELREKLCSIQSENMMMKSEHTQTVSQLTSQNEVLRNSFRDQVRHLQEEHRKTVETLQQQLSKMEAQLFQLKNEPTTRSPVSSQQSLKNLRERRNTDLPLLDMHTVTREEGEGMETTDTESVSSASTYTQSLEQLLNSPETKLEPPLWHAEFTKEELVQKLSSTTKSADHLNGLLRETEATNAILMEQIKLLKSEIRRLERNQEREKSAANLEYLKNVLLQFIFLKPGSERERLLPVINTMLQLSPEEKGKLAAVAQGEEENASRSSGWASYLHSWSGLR
inactive: erlotinib -0.062 | [1] 0 | [2] -0.155 | [3] -0.017 | [4] -0.076 | [5] 0.034 | [6] -0.032 | [7] -0.021 | [8] -0.054 | [9] -0.154

GNAS (UniProt Q5JWF2)
inactive: erlotinib 0.001 | [1] 0.042 | [2] -0.032 | [3] 0.043 | [4] 0.026 | [5] 0.021 | [6] 0.02 | [7] 0.011 | [8] -0.011 | [9] 0.043

IFT80 isoform 3 (UniProt Q9P2H3)
UniProt Q9P2H3, sequence (Q9P2H3 whole entry, looked up): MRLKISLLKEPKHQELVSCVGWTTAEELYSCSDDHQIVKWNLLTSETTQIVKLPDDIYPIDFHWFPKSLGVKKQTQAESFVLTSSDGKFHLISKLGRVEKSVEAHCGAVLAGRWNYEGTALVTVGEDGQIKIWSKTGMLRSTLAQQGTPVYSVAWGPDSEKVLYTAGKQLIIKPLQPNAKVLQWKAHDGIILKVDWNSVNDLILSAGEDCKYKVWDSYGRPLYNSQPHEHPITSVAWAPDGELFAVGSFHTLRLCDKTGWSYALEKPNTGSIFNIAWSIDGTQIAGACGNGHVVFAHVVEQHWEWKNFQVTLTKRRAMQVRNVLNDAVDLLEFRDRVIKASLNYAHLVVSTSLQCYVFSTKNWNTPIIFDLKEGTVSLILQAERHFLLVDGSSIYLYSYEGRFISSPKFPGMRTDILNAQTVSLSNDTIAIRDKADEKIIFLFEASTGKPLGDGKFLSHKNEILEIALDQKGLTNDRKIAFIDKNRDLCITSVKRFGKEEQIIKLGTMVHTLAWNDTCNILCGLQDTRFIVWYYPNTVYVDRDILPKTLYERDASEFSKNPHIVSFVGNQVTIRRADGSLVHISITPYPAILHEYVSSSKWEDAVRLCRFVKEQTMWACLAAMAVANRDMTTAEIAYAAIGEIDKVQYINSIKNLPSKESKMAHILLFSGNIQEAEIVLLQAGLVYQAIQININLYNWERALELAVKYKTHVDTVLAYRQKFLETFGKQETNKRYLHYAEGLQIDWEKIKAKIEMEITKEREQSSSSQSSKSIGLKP
inactive: erlotinib 0.04 | [1] 0.071 | [2] -0.04 | [3] 0.013 | [4] 0.042 | [5] -0.011 | [6] -0.066 | [7] -0.229 | [8] -0.013 | [9] 0.042

GGT7 (UniProt Q9UJ14)
UniProt Q9UJ14, sequence (Q9UJ14 whole entry, looked up): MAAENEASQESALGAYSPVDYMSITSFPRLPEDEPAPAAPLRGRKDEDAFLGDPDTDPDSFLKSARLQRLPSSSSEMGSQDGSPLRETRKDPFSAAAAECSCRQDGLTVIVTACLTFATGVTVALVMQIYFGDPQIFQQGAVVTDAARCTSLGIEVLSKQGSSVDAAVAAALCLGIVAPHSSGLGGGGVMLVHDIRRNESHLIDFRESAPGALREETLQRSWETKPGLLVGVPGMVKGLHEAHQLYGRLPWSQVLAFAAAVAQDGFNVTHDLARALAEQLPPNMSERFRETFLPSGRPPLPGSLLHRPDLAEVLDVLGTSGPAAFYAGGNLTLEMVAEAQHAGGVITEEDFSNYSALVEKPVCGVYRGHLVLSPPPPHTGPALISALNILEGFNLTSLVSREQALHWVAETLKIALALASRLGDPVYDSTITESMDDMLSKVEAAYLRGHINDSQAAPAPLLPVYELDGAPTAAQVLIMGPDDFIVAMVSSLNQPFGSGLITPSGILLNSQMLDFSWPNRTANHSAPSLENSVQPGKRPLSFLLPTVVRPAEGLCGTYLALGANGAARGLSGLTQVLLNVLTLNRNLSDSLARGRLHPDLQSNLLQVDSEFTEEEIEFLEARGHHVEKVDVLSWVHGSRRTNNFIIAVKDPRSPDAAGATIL
inactive: erlotinib 0.012 | [1] -0.006 | [2] 0.084 | [3] -0.027 | [4] -0.001 | [5] -0.004 | [6] -0.018 | [7] -0.01 | [8] -0.035 | [9] 0.062

GAGE12F (UniProt P0CL80)
inactive: erlotinib -0.056 | [1] -0.061 | [2] 0.017 | [3] -0.035 | [4] 0.08 | [5] 0.025 | [6] -0.007 | [7] 0.011 | [8] -0.088 | [9] 0.052

HAX1 (UniProt O00165)
inactive: erlotinib 0.07 | [1] -0.006 | [2] -0.024 | [3] -0.014 | [4] 0.087 | [5] 0.008 | [6] 0.06 | [7] 0.156 | [8] 0.027 | [9] -0.078

IFITM3 (UniProt Q01628)
active: [2] -0.471
inactive: erlotinib -0.093 | [1] -0.031 | [3] 0.042 | [4] -0.041 | [5] 0.058 | [6] 0.118 | [7] -0.01 | [8] -0.016 | [9] -0.03

GSTT1 (UniProt P30711)
inactive: erlotinib 0.037 | [1] -0.007 | [2] 0.275 | [3] 0.033 | [4] 0.114 | [5] 0.037 | [6] -0.044 | [7] -0.031 | [8] 0.003 | [9] -0.028

GALNT4 (UniProt Q8N4A0)
inactive: erlotinib 0.077 | [1] 0.062 | [2] 0.075 | [3] 0.026 | [4] 0.086 | [5] 0.044 | [6] -0.012 | [7] 0.008 | [8] 0.006 | [9] 0.005

HEXB (UniProt P07686)
inactive: erlotinib -0.004 | [1] 0.002 | [2] 0.01 | [3] 0.003 | [4] -0.002 | [5] 0.017 | [6] 0.017 | [7] -0.01 | [8] 0.008 | [9] 0.026

GNG5 (UniProt P63218)
UniProt P63218, sequence (P63218 whole entry, looked up): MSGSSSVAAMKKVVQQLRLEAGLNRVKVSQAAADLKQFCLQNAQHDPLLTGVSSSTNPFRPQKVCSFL
inactive: erlotinib -0.07 | [1] 0.01 | [3] 0.089 | [4] 0.031 | [5] -0.001 | [6] 0.072 | [7] 0.038 | [8] -0.037 | [9] -0.044
active: [2] 0.436

FARS2 (UniProt O95363)
inactive: erlotinib 0 | [1] 0.081 | [2] -0.046 | [3] 0.061 | [4] -0.03 | [5] -0.018 | [6] 0.014 | [7] 0.065 | [8] 0.084 | [9] -0.057

HDAC6 (UniProt Q9UBN7)
UniProt Q9UBN7, sequence (Q9UBN7 whole entry, looked up): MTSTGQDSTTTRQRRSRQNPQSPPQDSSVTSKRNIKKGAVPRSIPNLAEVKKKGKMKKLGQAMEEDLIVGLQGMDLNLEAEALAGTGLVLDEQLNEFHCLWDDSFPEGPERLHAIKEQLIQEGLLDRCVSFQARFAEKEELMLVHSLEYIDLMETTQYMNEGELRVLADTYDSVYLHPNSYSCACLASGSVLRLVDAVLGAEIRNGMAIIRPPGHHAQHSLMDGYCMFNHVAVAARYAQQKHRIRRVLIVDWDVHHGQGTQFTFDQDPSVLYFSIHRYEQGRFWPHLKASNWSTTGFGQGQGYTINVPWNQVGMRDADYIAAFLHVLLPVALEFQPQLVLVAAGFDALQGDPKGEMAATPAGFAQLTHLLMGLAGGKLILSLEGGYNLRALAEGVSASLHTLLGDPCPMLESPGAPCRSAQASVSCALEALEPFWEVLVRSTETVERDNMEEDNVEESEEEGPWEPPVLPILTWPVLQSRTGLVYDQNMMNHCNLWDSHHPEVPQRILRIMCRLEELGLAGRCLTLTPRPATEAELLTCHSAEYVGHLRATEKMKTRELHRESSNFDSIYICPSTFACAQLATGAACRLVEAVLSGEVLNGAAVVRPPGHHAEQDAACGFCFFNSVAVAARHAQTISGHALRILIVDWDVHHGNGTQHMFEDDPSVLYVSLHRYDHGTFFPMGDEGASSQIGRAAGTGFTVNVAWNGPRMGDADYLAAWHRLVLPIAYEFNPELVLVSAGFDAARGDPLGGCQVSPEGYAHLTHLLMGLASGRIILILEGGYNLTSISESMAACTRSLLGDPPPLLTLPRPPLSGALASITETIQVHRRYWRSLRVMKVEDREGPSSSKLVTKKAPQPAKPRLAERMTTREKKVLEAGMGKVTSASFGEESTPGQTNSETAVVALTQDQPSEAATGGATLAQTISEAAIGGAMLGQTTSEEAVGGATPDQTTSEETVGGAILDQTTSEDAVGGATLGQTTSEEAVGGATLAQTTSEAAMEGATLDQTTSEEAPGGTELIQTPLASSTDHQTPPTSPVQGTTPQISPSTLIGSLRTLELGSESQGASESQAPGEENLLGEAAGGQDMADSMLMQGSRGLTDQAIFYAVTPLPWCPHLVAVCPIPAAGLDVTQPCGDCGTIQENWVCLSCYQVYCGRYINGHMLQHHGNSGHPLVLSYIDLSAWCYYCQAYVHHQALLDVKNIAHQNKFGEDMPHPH
inactive: [1] 0.033 | [2] -0.007 | [3] -0.007 | [4] 0.041 | [5] -0.164 | [6] 0.033 | [7] 0.07 | [8] -0.043 | [9] 0.115
active: erlotinib 0.43

FHOD1 (UniProt Q9Y613)
inactive: erlotinib -0.002 | [1] -0.259 | [2] -0.337 | [3] -0.059 | [4] 0.059 | [5] 0.146 | [6] -0.034 | [7] -0.007

HLTF (UniProt Q14527)
inactive: erlotinib -0.005 | [1] 0.018 | [2] 0.068 | [3] 0.039 | [4] 0.034 | [5] -0.067 | [6] -0.009 | [7] 0.044 | [8] -0.016 | [9] -0.011

HS1BP3 (UniProt Q53T59)
inactive: erlotinib 0.008 | [1] 0.042 | [2] 0 | [3] -0.073 | [4] 0.147 | [5] -0.008 | [6] -0.032 | [7] -0.03

GLYR1 (UniProt Q49A26)
inactive: erlotinib -0.053 | [1] -0.211 | [2] -0.289 | [3] 0.05 | [4] -0.352 | [5] 0.1 | [6] -0.021 | [7] -0.034 | [8] 0.119 | [9] -0.03
